This passage reports outcome results from PubChem BioAssay AID652097 (National Center for Advancing Translational Sciences (NCATS), 2013).

Calls of active or inactive are those of the source.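 Rule for the calls: active = microscopy shows reduced glucosylceramide buildup in Gaucher patient macrophages after treatment; inactive = no reduction in glucosylceramide buildup seen.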

The assay is described as follows: Extended Characterization of Activators of N370S glucocerebrosidase as a Potential Chaperone Treatment of Gaucher Disease: GC accumulation. The settings on record: N370S Gaucher macrophages, immunofluorescence microscopy. The text has this: Glucocerebrosidase (GCase) catalyzes the hydrolysis of beta-glucocerebroside (GC) to glucose and ceramide in lysosomes. Mutations in the glucocerebrosidase gene result in Gaucher disease, an autosomal recessive lysosomal storage disorder. Many of the mutations encountered in patients with Gaucher disease are missense alterations that may cause misfolding, decreased stability and/or mistrafficking of this lysosomal protein. […] These inhibitors include iminosugar analogs and other inhibitors that were discovered as part of previous work. However, the enhancement of enzyme activity by the chaperone action of an enzyme inhibitor must be balanced against the direct inhibition of the enzyme. […] In this extended characterization of our probe, we have further characterized the activity of probes in relevant models of Gaucher disease. This assay attempts to quantitate translocated glucocerebrosidase protein in patient-derived macrophages following extended compound incubation. NIH Chemical Genomics Center [NCGC] NIH Molecular Libraries Probe Production Centers Network [MLPCN] MLPCN Grant: MH086442 Assay Submitter (PI): Ellen Sidransky, NHGRI
Macrophages derived from N370S/N370S Gaucher patients and a control were seeded in Lab-Tek 4 chamber slides (Fisher Scientific, Pittsburgh, PA). After compound treatment, cells were fixed in 3% paraformaldehyde. […]
Turning to `C#Cc1ccc(NC(=O)c2cnn3c(C)cc(C)nc23)cc1`, the outcome is “active; decreased”.
